# Assay results reported in PubChem BioAssay (NCATS).
# Records with an inconclusive call do not appear. Entries that show only a call come without a potency. Activity calls are given as the source filed them. Unless noted, calls follow the shape of the dose curve; as a rule, active = well fitted curve in the direction sought with a large enough effect; inconclusive = small, poorly fitted or top-dose-only effect, or another doubt; inactive = no such curve, though single readings can be large; an effect the other way counts as inactive or inconclusive.
# Columns and labels:
# [1] = target: Cytochrome P450 1A2 (Homo sapiens) (UniProt P05177); assay: p450-cyp1a2 (AID 410; calls by dose curve; also: potency is read from the fitted curve at half-maximal effect)
# Outline: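 Human CYP1A2 (20nM) demethylated Luciferin-ME at its Km (100uM) in 100mM KPO4. After 10 min compound preincubation, NADPH regeneration ran the reaction 60 min at room temperature. Luciferin was read by luminescence, normalized to 57 uM furafylline.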
# [2] = target: 3',5'-cyclic-AMP phosphodiesterase 4B (Homo sapiens) (UniProt Q07343); assay: qHTS Assay for Inhibitors of PDE-IV (AID 607; active = well fitted activation curve with a large enough effect in the main read-out, with a control signal flat, not every such curve was filed as active)
# Outline: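 ACTOne HEK293 cells carry a modified cAMP-gated CNG channel and express endogenous PDE4; plated 1000 cells/well, compounds up to 22.9 uM final. Membrane-potential dye fluorescence (ex 535/em 590) was read; parental cells received 10 uM forskolin + 100 uM RO 20-1724.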
# [3] = target: Cytochrome P450 3A4 (Homo sapiens) (UniProt P08684); assay: qHTS Assay for Activators of Cytochrome P450 3A4 (AID 885); also: nearly all actives have a fitted effect of over 65% in size
# Outline: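 20nM CYP3A4 + 25uM Luciferin-PPXE (=KM), 200mM KPO4; cpd 10 min RT; NADPH regen, 60 min RT; stop w/ detection buffer, 20 min; luminescence. Normalized to 57 uM ketoconazole.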
# [4] = target: Rap guanine nucleotide exchange factor 3 (Homo sapiens) (UniProt O95398); assay: Confirmatory qHTS for antagonist of cAMP-regulated guanine nucleotide exchange factor 3 (EPAC1) (AID 1645880); also: nearly all actives have a fitted effect of over 55% in size
# Outline: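 Nucleotide exchange uses 100 nM EPAC1, 250 nM RAP1B-BODIPY-GDP and 50 uM GDP, with compounds in a concentration-titration series. After 5 min at room temperature, fluorescence (480 nm ex/540 nm em) is read every 5 min for 30 min. Data are normalized to control ATA and DMSO.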
# [5] = target: Rap guanine nucleotide exchange factor 3 (Homo sapiens) (UniProt O95398); assay: Confirmatory qHTS for agonist of cAMP-regulated guanine nucleotide exchange factor 3 (EPAC1) (AID 1645881);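 also: EPAC1 catalysed release of BODIPY-GDP from Rap1B seen as fluorescence loss; nearly all actives have a fitted effect of over 75% in size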
# [6] = target: Rap guanine nucleotide exchange factor 4 (Homo sapiens) (UniProt Q8WZA2); assay: Confirmatory qHTS for agonist of cAMP-regulated guanine nucleotide exchange factor 4 (EPAC2) (AID 1645884);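 also: nucleotide exchange releases bodipy-GDP from Rap1 and this lowers its fluorescence; nearly all actives have a fitted effect of over 65% in size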
# [7] = AP1 Signaling Pathway (AID 357; active = well fitted curve in either direction with a large enough effect, not every such curve was filed as active;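 also: ME-180 reporter cells stimulated with EGF at its EC50 level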); conditions: ME-180 (cervical carcinoma) AP-1-bla reporter, EGF-induced, beta-lactamase ratio, 5 h
# Outline: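 Modulation of EGF-driven AP-1 transcription was assessed with a beta-lactamase reporter in ME-180 cells. Compound and EC50 EGF were co-incubated 5 hours at 37 °C before 2.5-hour CCF4 loading at room temperature and dual-emission reading.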
# [8] = Confirmation and Secondary Assay for Modulators of Hemoglobin Beta Chain Splicing at IVS2 654 locus (AID 910);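 also: per-well total GFP intensity by laser scanning cytometry after 2-day treatment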
# Outline: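 HeLa cells stably carrying EGFP interrupted by mutant beta-globin IVS2-654 intron (CMV-driven) were treated with compound for 2 days at 37C; corrected splicing was scored as total peak GFP intensity per well (488 nm excitation, 500-520 nm emission).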
# [9] = Confirmation and Secondary Assay for Modulators of Hemoglobin Beta Chain Splicing at IVS2 705 locus (AID 930);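 also: HeLa cells stably expressing the EGFP-705 splicing reporter; GFP fluorescence per well restored by corrected splicing of the IVS2-705 intron in EGFP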
# Outline: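 HeLa EGFP-705 reporter; 500 cells/well, o/n 37C 5% CO2; cpd 2 d; 488 ex/500-520 em laser scan; total peak GFP intensity/well. Ref: 500 nM […] antisense PNA.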
# [10] = Confirmatory qHTS for small molecule stabilizers of the endoplasmic reticulum resident proteome: Secreted ER Calcium Modulated Protein (SERCaMP) assay (AID 1508628);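 also: SH-SY5Y cells given compound 16 h then thapsigargin 100 nM for 4 h; nearly all actives have a fitted effect of over 40% in size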
# Outline: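 We seeded SH-SY5Y-GLuc-SERCaMP cells, added compounds (three concentrations in the primary run, eleven up to 76.6 uM in confirmation), incubated 16 h, depleted ER calcium with thapsigargin, and read luciferase 4 h later.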
# [11] = Primary qHTS for inhibitors of nuclear receptor binding SET domain protein 2 (NSD2) in an isogenic RCH-ACV NSD2 p.E1099K mutant (9B) (AID 1645876); also: potency is read from the fitted curve at half-maximal effect; nearly all actives have a fitted effect of over 70% in size
# [12] = Primary qHTS for inhibitors of nuclear receptor binding SET domain protein 2 (NSD2) in an RCH-ACV wild type WT cells (2C) (AID 1645877); also: potency is read from the fitted curve at half-maximal effect; nearly all actives have a fitted effect of over 70% in size
# [13] = target: Cytochrome P450 3A4 (Homo sapiens) (UniProt P08684); assay: qHTS Assay for Inhibitors and Substrates of Cytochrome P450 3A4 (AID 884); also: potency is read from the fitted curve at half-maximal effect; nearly all actives have a fitted effect of over 50% in size
# Outline: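 20 nM human CYP3A4 with 25 uM Luciferin-PPXE (at KM) in 200 mM KPO4, preincubated 10 min with compound; NADPH regeneration started a 60 min RT reaction. Luciferin detected by luminescence, normalized to 57 uM ketoconazole as full inhibition.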
# [14] = target: Glutathione peroxidase 1 (Homo sapiens) (UniProt P07203); assay: Primary qHTS Assay for Inhibitors of Recombinant Selenoprotein Glutathione Peroxidase 1 (GPX1) (AID 1845191); also: nearly all actives have a fitted effect of over 65% in size
# Outline: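 Recombinant GPX1 (10 nM final) was preincubated with compound for 30 min at room temperature, then reacted with 1 mM GSH, 0.5 mM CHP, 0.5 mM NADPH and 100 nM glutathione reductase; NADPH fluorescence (340/450 nm) was read at 0 and 15 min.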
# [15] = qHTS drug screen for cell cycle checkpoint inhibitors in PARPi-resistant BRCA-mutant ovarian cancer cell lines. (AID 1963452; calls by dose curve); conditions: PEO1/OlaR viability, CellTiter-Glo luminescence, 96 h, stronger effect = lower value
# Outline: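 PEO1, PEO4 and PEO1/OlaR ovarian cancer cells, 600 per well, exposed 96 h at 37C to a dilution series. Viability read by CellTiter-Glo luminescence, normalized to DMSO and empty wells; activity summarized as Z-AUC.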
# [16] = test system: Zika virus NS2B-NS3 protease (linked); assay: 384 well plate NINDS AMC confirmatory qHTS for Zika virus inhibitors (AID 1347163);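 also: linked protease at 5 30 or 60 nM final depending on run; fluorescence of AMC released from Ac-VKTGKR-AMC peptide cleaved by the protease; top concentration of the series differs between compounds; nearly all actives have a fitted effect of over 50% in size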
# Outline: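 Linked protease 5/30/60 nM final; cpds up to 1 mM final, ~15 min preinc. Substrate Ac-VKTGKR-AMC 30 microM final. RT, dark, 25 min; FI ex 355/em 460; normalized to no-enzyme/no-inhibitor ctrls.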
# [17] = test system: Zika virus NS2B-NS3 protease (linked construct); assay: 384 well plate NINDS Rhodamine confirmatory qHTS for Zika virus inhibitors (AID 1347164);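 also: fluorescence from protease cleavage of Ac-LKRR-rhodamine 110 substrate; nearly all actives have a fitted effect of over 65% in size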; also: potency is read from the fitted curve at half-maximal effect; as to activity change, negative = inhibition: top concentration of the series differs between compounds
# Outline: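 Fluorescence read at ex 485 nm/em 538 nm, 25 min after adding 10 microM Ac-LKRR-Rd substrate at room temperature in the dark; signal normalized to no-enzyme and no-inhibitor controls. Enzyme final 5, 30 or 60 nM; compounds, ~15 min preincubation.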
# [18] = target: Mitogen-activated protein kinase 10 (Mus musculus) (UniProt Q61831); assay: JNK3 AlphaScreen Assay (AID 530; active = well fitted curve in either direction with a large enough effect, not every such curve was filed as active;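 also: kinase came from lysate of stimulated human HepG2 cells; signal reports phosphorylation of biotinylated GST-cJun 1-79 at Ser73 with 10 µM ATP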)
# Outline: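 JNK3 came from HepG2 lysates pre-activated with IL-1beta and TNF-alpha and phosphorylated biotinylated GST-cJun (1-79) at 10 uM ATP, pH 7.6, room temperature. Compounds were titrated. AlphaScreen signal used anti-phospho-cJun (Ser73) antibody.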
# [19] = target: Cytochrome P450 2D6 (Homo sapiens) (UniProt P10635); assay: qHTS Assay for Inhibitors and Substrates of Cytochrome P450 2D6 (AID 891); also: potency is read from the fitted curve at half-maximal effect; nearly all actives have a fitted effect of over 60% in size
# Outline: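 Human CYP2D6 (5 nM) with 30 uM Luciferin-ME EGE (at Km) in 100 mM KPO4, compound preincubated 10 min, then NADPH regeneration system for 60 min at room temperature. Luciferin read by luminescence; normalized to 1.43 uM quinidine.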
# Cytochrome P450 3A4 (Homo sapiens), sequence (P08684 whole entry, looked up): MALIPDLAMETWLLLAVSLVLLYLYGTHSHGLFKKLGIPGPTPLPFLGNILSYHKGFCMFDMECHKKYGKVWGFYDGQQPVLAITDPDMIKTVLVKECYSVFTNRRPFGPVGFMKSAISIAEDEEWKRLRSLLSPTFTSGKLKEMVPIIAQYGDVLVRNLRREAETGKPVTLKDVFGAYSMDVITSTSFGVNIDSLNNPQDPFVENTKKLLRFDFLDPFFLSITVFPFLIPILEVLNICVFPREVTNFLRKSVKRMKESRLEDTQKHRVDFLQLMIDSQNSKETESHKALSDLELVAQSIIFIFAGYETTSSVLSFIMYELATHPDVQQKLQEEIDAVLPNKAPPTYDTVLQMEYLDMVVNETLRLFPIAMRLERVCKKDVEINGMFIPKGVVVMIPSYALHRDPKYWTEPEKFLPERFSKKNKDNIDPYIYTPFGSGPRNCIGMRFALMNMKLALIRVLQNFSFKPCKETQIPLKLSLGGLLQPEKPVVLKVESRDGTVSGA
# Rap guanine nucleotide exchange factor 4 (Homo sapiens), sequence (Q8WZA2 whole entry, looked up): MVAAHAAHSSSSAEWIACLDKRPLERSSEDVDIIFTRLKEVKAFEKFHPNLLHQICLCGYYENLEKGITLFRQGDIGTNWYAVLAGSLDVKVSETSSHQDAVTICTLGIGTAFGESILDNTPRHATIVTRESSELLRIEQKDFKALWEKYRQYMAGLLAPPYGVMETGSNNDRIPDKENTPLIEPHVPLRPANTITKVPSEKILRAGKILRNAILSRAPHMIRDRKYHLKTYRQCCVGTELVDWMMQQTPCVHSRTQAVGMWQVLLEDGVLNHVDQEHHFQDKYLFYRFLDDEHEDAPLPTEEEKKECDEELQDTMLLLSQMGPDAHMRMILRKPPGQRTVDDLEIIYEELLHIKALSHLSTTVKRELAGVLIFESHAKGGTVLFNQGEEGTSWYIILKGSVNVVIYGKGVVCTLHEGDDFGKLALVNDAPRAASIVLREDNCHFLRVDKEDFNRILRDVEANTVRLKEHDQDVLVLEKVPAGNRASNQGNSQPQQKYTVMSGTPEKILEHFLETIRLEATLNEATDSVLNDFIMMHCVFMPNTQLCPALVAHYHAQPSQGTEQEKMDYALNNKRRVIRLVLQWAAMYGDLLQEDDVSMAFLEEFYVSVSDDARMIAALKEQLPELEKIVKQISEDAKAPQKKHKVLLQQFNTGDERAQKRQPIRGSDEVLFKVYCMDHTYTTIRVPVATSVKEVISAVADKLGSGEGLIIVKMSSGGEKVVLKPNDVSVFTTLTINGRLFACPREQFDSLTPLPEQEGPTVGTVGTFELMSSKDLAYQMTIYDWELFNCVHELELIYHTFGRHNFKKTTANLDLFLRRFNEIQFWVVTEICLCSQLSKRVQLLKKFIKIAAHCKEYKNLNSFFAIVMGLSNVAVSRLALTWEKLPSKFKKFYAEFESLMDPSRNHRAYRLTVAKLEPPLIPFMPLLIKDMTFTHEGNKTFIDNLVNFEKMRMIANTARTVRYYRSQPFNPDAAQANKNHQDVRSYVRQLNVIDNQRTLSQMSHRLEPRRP
# Cytochrome P450 1A2 (Homo sapiens), sequence (P05177 whole entry, looked up): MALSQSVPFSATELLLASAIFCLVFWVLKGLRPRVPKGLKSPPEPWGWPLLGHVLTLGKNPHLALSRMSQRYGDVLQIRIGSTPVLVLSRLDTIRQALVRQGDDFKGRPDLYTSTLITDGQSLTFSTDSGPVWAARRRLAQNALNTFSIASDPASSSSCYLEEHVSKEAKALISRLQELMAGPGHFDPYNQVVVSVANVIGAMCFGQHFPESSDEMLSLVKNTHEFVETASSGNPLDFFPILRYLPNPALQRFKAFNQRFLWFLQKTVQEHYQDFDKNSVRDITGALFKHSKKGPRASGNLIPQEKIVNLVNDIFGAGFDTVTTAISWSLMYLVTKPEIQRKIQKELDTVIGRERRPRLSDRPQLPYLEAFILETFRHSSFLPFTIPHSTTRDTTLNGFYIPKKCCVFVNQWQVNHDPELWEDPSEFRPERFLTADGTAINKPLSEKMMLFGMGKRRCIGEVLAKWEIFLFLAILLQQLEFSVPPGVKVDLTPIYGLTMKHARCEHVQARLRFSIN
# Rap guanine nucleotide exchange factor 3 (Homo sapiens), sequence (O95398 whole entry, looked up): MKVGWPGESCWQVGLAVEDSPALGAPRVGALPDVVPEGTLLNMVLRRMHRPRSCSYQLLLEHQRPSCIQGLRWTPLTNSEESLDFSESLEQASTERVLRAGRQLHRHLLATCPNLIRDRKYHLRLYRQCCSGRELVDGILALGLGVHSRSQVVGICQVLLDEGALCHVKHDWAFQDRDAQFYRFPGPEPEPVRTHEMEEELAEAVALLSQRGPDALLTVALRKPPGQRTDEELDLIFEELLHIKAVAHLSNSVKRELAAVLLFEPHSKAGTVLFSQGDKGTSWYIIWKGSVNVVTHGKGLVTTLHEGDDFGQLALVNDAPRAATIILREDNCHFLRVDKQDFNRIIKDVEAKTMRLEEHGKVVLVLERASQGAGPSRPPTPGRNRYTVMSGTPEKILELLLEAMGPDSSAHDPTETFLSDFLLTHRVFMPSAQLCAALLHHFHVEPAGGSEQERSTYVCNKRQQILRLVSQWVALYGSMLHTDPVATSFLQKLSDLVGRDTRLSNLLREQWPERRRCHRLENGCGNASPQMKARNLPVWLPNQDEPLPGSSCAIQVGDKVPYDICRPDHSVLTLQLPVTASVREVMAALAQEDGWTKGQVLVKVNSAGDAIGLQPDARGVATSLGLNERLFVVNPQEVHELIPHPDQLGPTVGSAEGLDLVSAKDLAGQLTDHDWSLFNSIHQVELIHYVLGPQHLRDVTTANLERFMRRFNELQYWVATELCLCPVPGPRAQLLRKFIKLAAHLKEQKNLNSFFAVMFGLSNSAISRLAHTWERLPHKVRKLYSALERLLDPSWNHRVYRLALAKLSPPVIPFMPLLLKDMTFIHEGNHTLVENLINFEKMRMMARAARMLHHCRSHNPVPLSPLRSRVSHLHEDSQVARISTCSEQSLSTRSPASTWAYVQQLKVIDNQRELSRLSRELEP
# 3',5'-cyclic-AMP phosphodiesterase 4B (Homo sapiens), sequence (Q07343 whole entry, looked up): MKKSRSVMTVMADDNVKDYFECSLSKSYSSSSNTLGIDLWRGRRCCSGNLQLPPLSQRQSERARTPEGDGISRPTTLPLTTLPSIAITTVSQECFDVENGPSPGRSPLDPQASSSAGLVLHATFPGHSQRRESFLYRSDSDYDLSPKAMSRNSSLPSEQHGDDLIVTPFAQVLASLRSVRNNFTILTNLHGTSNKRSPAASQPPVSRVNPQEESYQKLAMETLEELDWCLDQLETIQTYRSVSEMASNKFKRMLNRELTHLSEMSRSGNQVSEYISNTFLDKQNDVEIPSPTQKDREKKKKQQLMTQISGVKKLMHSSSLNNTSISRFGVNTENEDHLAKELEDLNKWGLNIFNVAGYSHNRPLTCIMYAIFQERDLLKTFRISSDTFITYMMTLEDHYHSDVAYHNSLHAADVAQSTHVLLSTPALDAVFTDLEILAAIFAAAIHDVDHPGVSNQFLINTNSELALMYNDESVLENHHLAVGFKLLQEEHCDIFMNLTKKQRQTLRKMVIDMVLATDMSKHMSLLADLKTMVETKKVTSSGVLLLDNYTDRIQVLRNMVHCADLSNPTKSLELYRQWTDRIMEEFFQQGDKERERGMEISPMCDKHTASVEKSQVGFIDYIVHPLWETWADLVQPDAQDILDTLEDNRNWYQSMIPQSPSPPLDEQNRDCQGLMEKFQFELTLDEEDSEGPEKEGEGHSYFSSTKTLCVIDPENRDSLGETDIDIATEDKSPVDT
# Glutathione peroxidase 1 (Homo sapiens), sequence (P07203 whole entry, looked up): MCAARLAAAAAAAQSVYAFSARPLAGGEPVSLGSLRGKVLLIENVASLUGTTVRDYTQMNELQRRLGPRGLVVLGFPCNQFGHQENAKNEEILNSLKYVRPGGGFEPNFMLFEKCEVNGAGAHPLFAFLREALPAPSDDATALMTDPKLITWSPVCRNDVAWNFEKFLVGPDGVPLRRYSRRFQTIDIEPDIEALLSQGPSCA
# Cytochrome P450 2D6 (Homo sapiens), sequence (P10635 whole entry, looked up): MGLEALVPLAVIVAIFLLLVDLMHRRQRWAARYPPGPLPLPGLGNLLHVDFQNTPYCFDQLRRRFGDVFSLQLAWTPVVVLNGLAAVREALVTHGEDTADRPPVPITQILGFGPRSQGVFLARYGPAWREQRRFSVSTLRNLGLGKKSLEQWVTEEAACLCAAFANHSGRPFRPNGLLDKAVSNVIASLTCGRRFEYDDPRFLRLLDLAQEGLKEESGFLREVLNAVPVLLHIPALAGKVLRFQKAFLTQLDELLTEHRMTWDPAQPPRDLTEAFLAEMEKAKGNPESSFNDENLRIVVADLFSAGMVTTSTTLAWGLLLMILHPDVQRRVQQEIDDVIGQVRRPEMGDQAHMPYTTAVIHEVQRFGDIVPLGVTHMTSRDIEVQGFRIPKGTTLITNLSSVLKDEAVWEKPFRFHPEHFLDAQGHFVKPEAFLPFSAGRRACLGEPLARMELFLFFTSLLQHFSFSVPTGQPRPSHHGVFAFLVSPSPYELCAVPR
smiles,measurement,setting,value
COc1cc(OC)c(C(=O)CCCCN2CCC3(CC2)NC(=O)NC3=O)cc1NS(=O)(=O)c1ccc(C(F)(F)F)cc1,Potency,[1],inactive
same,Potency,[2],inactive
same,Potency,[3],inactive
Cc1sc(N)c(C(=O)c2cccc(C(F)(F)F)c2)c1C,Potency,[1],15.8 µM (active)
same,Potency,[3],inactive
same,Potency,[4],inactive
same,outcome,[5],inactive
same,outcome,[6],inactive
Oc1cc2c(cc1O)[C@H](c1ccccc1)CNCC2,"activity change, negative = inhibition",[7]; at 38 µM (top of the series),-11.5% (inactive)
same,Potency,[1],inactive
same,Potency,[2],inactive
same,Potency,[3],inactive
same,outcome,[8],inactive
same,outcome,[9],inactive
same,Potency,[10],inactive
O=C(c1ccc2c(c1)OCO2)N1CCCCC1,Potency,[2],inactive
Nc1ccc(-c2cnc(N)c(-c3ccc(Cl)cc3)c2)cn1,Potency,[11],14.6 µM (active)
same,Potency,[12],14.6 µM (active)
CCCC(NC(=O)/C(C#N)=C/c1cccc(Br)n1)c1ccccc1 (stereo not given),Potency,[11],2.91 µM (active)
same,Potency,[12],3.26 µM (active)
CCOC(=O)C1CSC(Cc2ccc(OCc3ccc([N+](=O)[O-])cc3)cc2)N1 (stereo not given),Potency,[13],15.8 µM (active)
same,Potency,[3],inactive
CC[C@]1(O)C[C@@H]2CN(CCc3c([nH]c4ccccc34)[C@](C(=O)OC)(c3cc4c(cc3OC)N(C=O)[C@H]3[C@@](O)(C(=O)OC)[C@H](C(=O)OC)[C@@]5(CC)C=CCN6CC[C@]43[C@H]65)C2)C1,Potency,[1],inactive
same,Potency,[3],inactive
Cc1cc(/C=c2/sc3nc4ccccc4n3c2=O)c(C)n1-c1ccccc1,Potency,[14],inactive
same,Z-AUC,[15],0.302 (inactive)
same,Z-AUC,[15]; measured here: PEO1 parental Z-AUC,0.332
same,Z-AUC,[15]; measured here: PEO4 Z-AUC,0.429
CCCCC[C@H](O)/C=C/C1=C(CCCCCCC(=O)O)C(=O)CC1,"activity change, negative = inhibition",[7]; at 17.2 µM (top of the series),-2.06% (inactive)
O=C(OCc1cc(=O)n2nc(C3CC3)sc2n1)c1ccc(NC(=O)c2ccccc2F)cc1,Potency,[16],inactive
same,Potency,[17],inactive
CC[N+](C)(CC)CC(=O)Nc1c(C)cccc1C,Potency,[18],inactive
same,Potency,[2],inactive
O=C(NCc1ccccc1Cl)c1ccc2c(O)c(S(=O)(=O)c3ccccc3)c(=O)[nH]c2c1,Potency,[17],50.1 µM (active)
COC(=O)CCC(=O)OC1(C)C(=O)C=C2C=C(C3CC3)N(CCCOC(C)C)C=C2C1=O (stereo not given),Potency,[4],inactive
same,outcome,[5],inactive
same,outcome,[6],inactive
CCCCCCCC/C=C\CCCCCCCC(=O)N[C@@H](CO)Cc1ccc(O)cc1,Potency,[3],inactive
same,Potency,[19],0.126 µM (active)
CC[C@]1(c2ncc[nH]2)Cc2ccccc2O1,Potency,[1],inactive
same,Potency,[18],inactive
same,Potency,[2],inactive
same,Potency,[4],inactive
same,outcome,[5],inactive
same,outcome,[6],inactive
